Laboratory results reported in PubChem BioAssay.
Inconclusive results are not listed. The source made the active and inactive calls.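 The calls were made as follows, unless noted: active = normalized viability below 100% at a tested concentration; inactive = the rest.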

Legend:
[1] = viability loss in pontine glioma line – cell-based, SU-DIPG-XVII, MIPE5.0, CellTiter-Glo, qHTS, dose response (AID 1347060; cut-off not given, nearly all actives have AC50 up to about 26 µM;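 also: cells exposed to compound for 48 hours before viability readout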); settings: CellTiter-Glo ATP luminescence
[2] = viability loss in pontine glioma line – cell-based, SU-DIPG-XIII, MIPE4.0, CellTiter-Glo, qHTS, dose response (AID 1347061; cut-off not given, nearly all actives have AC50 up to about 37 µM;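 also: cells exposed to compound for 48 hours before readout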); settings: CellTiter-Glo ATP luminescence
[3] = viability loss in pontine glioma line – cell-based, JHH-DIPG-1, MIPE4.0, CellTiter-Glo, qHTS, dose response (AID 1347062; cut-off not given, nearly all actives have AC50 up to about 27 µM;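 also: cells exposed to compound for two days before readout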); settings: JHH-DIPG-1 viability, CellTiter-Glo ATP luminescence
[4] = viability loss in pontine glioma line – cell-based, SU-DIPG-IV, MIPE4.0, CellTiter-Glo, qHTS, dose response (AID 1347063; cut-off not given, nearly all actives have AC50 up to about 30 µM;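 also: compound exposure lasted 48 hours before the viability readout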); settings: CellTiter-Glo ATP luminescence
[5] = viability loss in pontine glioma line – cell-based, SU-DIPG-XIII, MIPE5.0, CellTiter-Glo, qHTS, dose response (AID 1347064; cut-off not given, nearly all actives have AC50 up to about 23 µM;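 also: cells exposed to compound for 48 hours before the viability read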); settings: CellTiter-Glo ATP luminescence
[6] = viability loss in pontine glioma line – cell-based, SU-DIPG-XXV, MIPE5.0, CellTiter-Glo, qHTS, dose response (AID 1347065; cut-off not given, nearly all actives have AC50 up to about 26 µM;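 also: cells exposed to compound for 48 hours before ATP readout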); settings: CellTiter-Glo ATP luminescence
[7] = growth inhibition of DIPG cells – cell-based, MIPE4.0 library, CellTiter-Glo luminescence, qHTS (AID 1347066; cut-off not given, nearly all actives have AC50 up to about 30 µM;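 also: cells exposed to compound for 48 hours before readout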); settings: SU-DIPG-VI viability, CellTiter-Glo ATP luminescence
[8] = JHH-DIPG-1 glioma cell viability, MIPE5.0 library, CellTiter-Glo luminescence, qHTS (AID 1347067; cut-off not given, nearly all actives have AC50 up to about 26 µM;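 also: cells exposed to compound for 48 hours before readout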); settings: JHH-DIPG-1 glioma viability, CellTiter-Glo ATP luminescence
[9] = growth inhibition of DIPG cells – cell-based, MIPE5.0 library, qHTS (AID 1347068; cut-off not given, nearly all actives have IC50 up to about 30 µM;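 also: cells exposed to compound for 48 hours before viability readout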); settings: SU-DIPG-XXV viability
[10] = viability loss with induced miR-34 in A549 – imaging, A549 dox-inducible miR-34, nuclei and caspase counts, primary screen (AID 1347080;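 active = compounds whose cell count with miR-34 switched on is under 0.7 times the count with it off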); settings: A549 miR-34 inducible, Hoechst nuclei count, 48 h
[11] = compounds altering HSF1 focus formation in cells – imaging, Selleck Cancer Library (AID 1347162; in the data active = plate-normalised HSF1 focus index below about 0.46); settings: human cells, HSF1 nuclear foci imaging, at 10 µM; SSMD: measured here: HSF1 foci SSMD mean; cell count: measured here: cell number; plate-normalised HSF1 focus index: stronger effect = lower value
[12] = MELAS cybrid and Rieske KO viability enhancers – cell-based, MELAS cybrids, Rieske KO mouse fibroblasts, CellTiter-Glo, primary screen (AID 1508586;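 active = mean z-score across replicates of 1.96 or higher in either the MELAS or the Rieske mutant cell line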;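 also: z relative to plate mean and SD of compound and empty wells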); settings: low glucose
[13] = drug combination growth inhibition, ovarian cancer – cell-based, oncology-focused library, rucaparib conditional, profiling panel (AID 1508598); settings: patient-derived ovarian cancer cells, CellTiter-Glo viability, 144 h, stronger effect = lower value
[14] = growth inhibition, single agent or in combination, cell-based, chromothripsis tumors, cisplatin or BGB combos (AID 1671449; in the data active = inhibition above about 80%;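 also: cells exposed for 96 hours; 0% = vehicle DMSO and 100% = killing by high DMSO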); settings: LFS_MB_P medulloblastoma cells
[15] = growth inhibition, single agent and combos, cell-based, chromothripsis tumors, cisplatin or BGB combos (AID 1671450; in the data active = inhibition above about 80%;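 also: cells exposed to compound for four days; 0% = vehicle DMSO and 100% = cell killing by high DMSO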); settings: HDN33 neuroblastoma cells, stronger effect = higher value
[16] = growth inhibition, single agents and combos, ICB984, cell-based, cisplatin or BGB combos, synergistic combos for chromothripsis tumors (AID 1671451; call rule not given here;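 also: cells exposed for 96 hours before readout; 0% = vehicle DMSO and 100% = killing by high DMSO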); settings: ICB984 medulloblastoma cells, drug combinations, stronger effect = higher value
[17] = growth inhibition, single agents and combos, HTB85, cell-based, BGB or cisplatin IC20 combos, synergistic combos for chromothripsis tumors (AID 1671453; in the data active = inhibition above about 80%;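 also: cells exposed for 96 hours before readout; 0% = vehicle DMSO and 100% = high DMSO killing control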); settings: HTB85 osteosarcoma cells, drug combinations, stronger effect = higher value
[18] = growth inhibition, MDA-MB-436, cell-based, BGB or cisplatin combos, synergistic combos for chromothripsis tumors (AID 1671458; call rule not given here;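 also: cells exposed for 96 hours; 0% = vehicle DMSO and 100% = killing by high DMSO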); settings: MDA-MB-436 breast carcinoma growth inhibition, drug combinations, stronger effect = higher value
[19] = BT084 cell growth, single and combined drugs, ICGC_MB145, cisplatin and BGB IC40 combos (AID 1671461; in the data active = inhibition above about 80%;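 also: cells exposed to drugs for 96 hours; 0% = vehicle DMSO and 100% = high DMSO full killing control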); settings: BT084 medulloblastoma cells, drug combinations, stronger effect = higher value
[20] = RCMB18 cell growth, single agent and combined, cisplatin and BGB IC40 combos (AID 1671462; in the data active = inhibition above about 80%;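 also: cells exposed to compound for four days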); settings: RCMB18 medulloblastoma cells, stronger effect = higher value
[21] = stronger effect = lower value, cell number ratio, induced over uninduced
[22] = measured here: relative caspase fold change +Dox/-Dox
[23] = measured here: total cells with miR-34 induction, stronger effect = lower value
[24] = measured here: total cells without miR-34 induction

With `CCOC(=O)N1CCN(/[N+]([O-])=N/Oc2ccc([N+](=O)[O-])cc2[N+](=O)[O-])CC1` the AC50 [1] was 16.6 µM (active), the outcome [2] was “inactive” and the AC50 [3] was 5.9 µM (active). The AC50 [4] was 4.18 µM (active), the AC50 [5] was 4.17 µM (active) and the AC50 [6] was 3.32 µM (active). For the same molecule, the AC50 [7] was 10.5 µM (active), the AC50 [8] was 4.17 µM (active) and the IC50 [9] was 23.5 µM (active). The fold change [10, 21] was 1.15 (inactive), the fold change [10, 22] was 1.4 and the cell count [10, 23] was 2110. It also gave a cell count [10, 24] of 1840.
In the case of `CC(=O)Nc1nc(C)c(-c2ccc(Cl)c(S(=O)(=O)NCCO)c2)s1`, the AC50 [1] is reported as 10.5 µM (active), the AC50 [2] is reported as 7.43 µM (active) and the AC50 [3] is reported as 13.2 µM (active). For the same molecule, the AC50 [4] was 2.09 µM (active), the AC50 [5] was 14.8 µM (active) and the AC50 [6] was 6.61 µM (active). For the same molecule, the AC50 [7] was 2.64 µM (active), the AC50 [8] was 16.6 µM (active) and the IC50 [9] was 16.6 µM (active). For the same molecule, the fold change [10, 21] was 1.06 (inactive), the fold change [10, 22] was 0.869 and the cell count [10, 23] was 3490. The cell count [10, 24] was 3300, the SSMD [11] was 2.06 and the cell count [11] was 7480. For the same molecule, the plate-normalised HSF1 focus index [11] was 1.13 (inactive), the z-score ([12]; MELAS cybrid survival, CellTiter-Glo 48 h, stronger effect = higher value) was -0.084 (inactive) and the z-score ([12]; Rieske KO mouse fibroblast survival, CellTiter-Glo 72 h) was 1.03. The viability ([13]; at 0.000305 µM, OCI-C5x cells, with rucaparib 10 µM, 100% = cells with rucaparib alone) was 113% (inactive), the viability ([13]; at 0.000305 µM, OCI-C5x cells, without rucaparib) was 119% (inactive) and the viability ([13]; at 0.000305 µM, OCI-P5x cells, with rucaparib 20 µM, 100% = cells with rucaparib alone) was 110% (inactive). For the same molecule, the viability ([13]; at 0.000305 µM, OCI-P5x cells, without rucaparib) was 117% (inactive), the viability ([13]; at 0.00122 µM, OCI-C5x cells, with rucaparib 10 µM, 100% = cells with rucaparib alone) was 102% (inactive) and the viability ([13]; at 0.00122 µM, OCI-C5x cells, without rucaparib) was 126% (inactive). For the same molecule, the viability ([13]; at 0.00122 µM, OCI-P5x cells, with rucaparib 20 µM, 100% = cells with rucaparib alone) was 85.2% (active), the viability ([13]; at 0.00122 µM, OCI-P5x cells, without rucaparib) was 107% (inactive) and the viability ([13]; at 0.00488 µM, OCI-C5x cells, with rucaparib 10 µM, 100% = cells with rucaparib alone) was 109% (inactive). For the same molecule, the viability ([13]; at 0.00488 µM, OCI-C5x cells, without rucaparib) was 123% (inactive), the viability ([13]; at 0.00488 µM, OCI-P5x cells, with rucaparib 20 µM, 100% = cells with rucaparib alone) was 92.4% (active) and the viability ([13]; at 0.00488 µM, OCI-P5x cells, without rucaparib) was 112% (inactive). The viability ([13]; at 0.0195 µM, OCI-C5x cells, with rucaparib 10 µM, 100% = cells with rucaparib alone) was 103% (inactive), the viability ([13]; at 0.0195 µM, OCI-C5x cells, without rucaparib) was 120% (inactive) and the viability ([13]; at 0.0195 µM, OCI-P5x cells, with rucaparib 20 µM, 100% = cells with rucaparib alone) was 99.1% (active). The viability ([13]; at 0.0195 µM, OCI-P5x cells, without rucaparib) was 115% (inactive), the viability ([13]; at 0.0781 µM, OCI-C5x cells, with rucaparib 10 µM, 100% = cells with rucaparib alone) was 90.4% (active) and the viability ([13]; at 0.0781 µM, OCI-C5x cells, without rucaparib) was 125% (inactive). For the same molecule, the viability ([13]; at 0.0781 µM, OCI-P5x cells, with rucaparib 20 µM, 100% = cells with rucaparib alone) was 89.5% (active), the viability ([13]; at 0.0781 µM, OCI-P5x cells, without rucaparib) was 107% (inactive) and the viability ([13]; at 0.313 µM, OCI-C5x cells, with rucaparib 10 µM, 100% = cells with rucaparib alone) was 93.3% (active). For the same molecule, the viability ([13]; at 0.313 µM, OCI-C5x cells, without rucaparib) was 116% (inactive), the viability ([13]; at 0.313 µM, OCI-P5x cells, with rucaparib 20 µM, 100% = cells with rucaparib alone) was 88.3% (active) and the viability ([13]; at 0.313 µM, OCI-P5x cells, without rucaparib) was 108% (inactive). For the same molecule, the viability ([13]; at 1.25 µM, OCI-C5x cells, with rucaparib 10 µM, 100% = cells with rucaparib alone) was 95.9% (active), the viability ([13]; at 1.25 µM, OCI-C5x cells, without rucaparib) was 122% (inactive) and the viability ([13]; at 1.25 µM, OCI-P5x cells, with rucaparib 20 µM, 100% = cells with rucaparib alone) was 92.7% (active). The viability ([13]; at 1.25 µM, OCI-P5x cells, without rucaparib) was 110% (inactive), the viability ([13]; at 5 µM, OCI-C5x cells, with rucaparib 10 µM, 100% = cells with rucaparib alone) was 94.4% (active) and the viability ([13]; at 5 µM, OCI-C5x cells, without rucaparib) was 132% (inactive). The viability ([13]; at 5 µM, OCI-P5x cells, with rucaparib 20 µM, 100% = cells with rucaparib alone) was 39.1% (active), the viability ([13]; at 5 µM, OCI-P5x cells, without rucaparib) was 60.5% (active) and the inhibition ([14]; at 0.5 µM, stronger effect = higher value) was -45.2% (inactive). The inhibition ([14]; measured here: combination with BGB IC20, at 0.005 µM) was -29.7%, the inhibition ([14]; measured here: combination with BGB IC40, at 0.005 µM) was -42% and the inhibition ([14]; measured here: combination with BGB IC40, at 0.05 µM) was -7.74%. It also gave an inhibition ([14]; measured here: combination with cisplatin, at 0.5 µM, stronger effect = higher value) of -52.3%, an inhibition ([14]; measured here: combination with cisplatin, at 5 µM, stronger effect = higher value) of 23.5% and an inhibition ([15]; BGB combo, at 5 µM) of 18.5%. For the same molecule, the inhibition ([15]; at 0.5 µM) was 22.6% (inactive), the inhibition ([15]; cisplatin combo, at 5 µM) was 37% and the inhibition ([15]; measured here: with BGB IC20 combination, at 0.5 µM) was 13.7%. For the same molecule, the inhibition ([15]; measured here: with cisplatin IC20 combination, at 0.5 µM) was 24.2%, the inhibition ([15]; single agent, at 5 µM) was 45% and the inhibition ([16]; BGB IC20 combo, at 0.005 µM) was -5.45%. For the same molecule, the inhibition ([16]; BGB IC40 combo, at 0.005 µM) was 3.46%, the inhibition ([16]; BGB IC40 combo, at 0.05 µM) was 30.7% and the inhibition ([16]; at 0.5 µM) was -2.76% (inactive). It also gave an inhibition ([16]; cisplatin combo, at 0.05 µM) of 27.3%, an inhibition ([16]; cisplatin combo, at 0.5 µM) of -19.5% and an inhibition ([16]; cisplatin combo, at 5 µM) of 2.87%. The inhibition ([16]; measured here: 5 uM single agent, at 5 µM) was 5.64%, the inhibition ([17]; at 0.5 µM) was 10.5% (inactive) and the inhibition ([17]; measured here: with BGB IC20, at 0.5 µM) was 11.8%. For the same molecule, the inhibition ([17]; measured here: with BGB IC20, at 5 µM) was 42.2%, the inhibition ([17]; measured here: with cisplatin IC20, at 0.5 µM) was 8.49% and the inhibition ([17]; measured here: with cisplatin IC20, at 5 µM) was 30.2%. The inhibition ([17]; single agent, at 5 µM) was 46.6%, the inhibition ([18]; at 0.5 µM) was 1.41% (inactive) and the inhibition ([18]; measured here: BGB combination, at 0.5 µM) was -2.21%. It also gave an inhibition ([18]; measured here: BGB combination, at 5 µM) of -3.92%, an inhibition ([18]; measured here: cisplatin combination, at 0.5 µM) of -6.73% and an inhibition ([18]; measured here: cisplatin combination, at 5 µM) of -16.3%. For the same molecule, the inhibition ([19]; at 0.5 µM) was 10.3% (inactive), the inhibition ([19]; cisplatin combination, at 0.5 µM) was 14.9% and the inhibition ([19]; cisplatin combination, at 5 µM) was -88.1%. For the same molecule, the inhibition ([19]; measured here: BGB IC40 combination 0.05 uM, at 0.05 µM) was 3%, the inhibition ([19]; single agent, at 5 µM) was 29.8% and the inhibition ([20]; at 0.5 µM) was 9.76% (inactive). For the same molecule, the inhibition ([20]; cisplatin combo, at 5 µM) was 16.5%, the inhibition ([20]; measured here: BGB IC40 combination, at 0.05 µM) was -25% and the inhibition ([20]; measured here: combination with cisplatin, at 0.5 µM) was 0.78%. The inhibition ([20]; single agent, at 5 µM) was 15.1%.
